In PubChem BioAssay (Tox21):
Values joined by “and” are separate entries in the source; they are usually repeats but may differ in a detail not shown here. Identical values can stand only once. Inconclusive results are not listed. A call without a number means that no potency is given here. A structure can be active in one record and inactive in another. Active and inactive are the calls of the source. Unless noted, the call rests on the fitted dose curve.

Tests used:
[1] = Nuclear factor erythroid 2-related factor 2/antioxidant responsive element (Nrf2/ARE) small molecule agonists: qHTS cell viability counter screen in human keratinocytes (AID 1919968; active means well fitted curve in the direction sought with a large enough effect in the repeat runs; an effect the other way counts as inactive or inconclusive; further: nearly all actives have a fitted effect of over 55% in size)
Summary of the method: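 In human HaCaT keratinocytes stably expressing an ARE-driven luciferase, compound exposure lasted 23 h at 37 C under 5% CO2. Viable cells are quantified with a protease-based fluorogenic reagent (CellTiter-Fluor) read 1 h after addition.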

[2] = target: Gonadotropin-releasing hormone receptor (Homo sapiens) (UniProt P30968); test: Human gonadotropin-releasing hormone receptor (GnRHR) small molecule agonists, calcium flux assay in GnRHR-HEK293 cells (AID 1920063); further: nearly all actives have a fitted effect of over 35% in size
Chain of Gonadotropin-releasing hormone receptor (Homo sapiens) (P30968 whole entry, looked up): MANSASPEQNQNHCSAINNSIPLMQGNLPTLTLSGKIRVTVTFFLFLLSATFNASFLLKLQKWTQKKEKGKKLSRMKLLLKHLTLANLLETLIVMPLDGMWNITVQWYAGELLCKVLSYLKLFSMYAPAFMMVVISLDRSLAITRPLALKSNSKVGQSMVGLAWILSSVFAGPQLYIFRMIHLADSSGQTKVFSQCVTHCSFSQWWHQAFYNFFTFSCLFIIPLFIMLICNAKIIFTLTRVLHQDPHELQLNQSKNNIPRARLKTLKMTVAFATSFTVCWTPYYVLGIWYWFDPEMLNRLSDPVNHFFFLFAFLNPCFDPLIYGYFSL
Summary of the method: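 Intracellular calcium rise is the read-out: engineered human GnRHR HEK293 cells, dye-loaded, are exposed to DMSO-dissolved compounds and fluorescence at Ex/Em 480/540 is tracked for 3 min.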

[3] = target: KiSS-1 receptor (Homo sapiens) (UniProt Q969F8); test: Human kisspeptin (KISS1R) small molecule agonists, calcium flux assay in KISS1R-HEK293 cells (AID 1920064; active means well fitted curve in the direction sought with a large enough effect in the repeat runs; an effect the other way counts as inactive or inconclusive)
Chain of KiSS-1 receptor (Homo sapiens) (Q969F8 whole entry, looked up): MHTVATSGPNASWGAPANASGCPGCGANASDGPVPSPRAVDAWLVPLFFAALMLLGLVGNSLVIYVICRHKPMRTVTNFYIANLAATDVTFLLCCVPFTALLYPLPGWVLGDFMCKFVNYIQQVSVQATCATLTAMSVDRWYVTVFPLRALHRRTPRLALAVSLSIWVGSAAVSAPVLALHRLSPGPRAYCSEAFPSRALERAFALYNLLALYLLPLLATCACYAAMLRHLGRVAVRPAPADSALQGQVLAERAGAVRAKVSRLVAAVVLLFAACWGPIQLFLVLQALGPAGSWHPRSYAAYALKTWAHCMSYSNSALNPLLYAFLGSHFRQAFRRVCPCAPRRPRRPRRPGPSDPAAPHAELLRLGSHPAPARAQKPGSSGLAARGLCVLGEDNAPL
Summary of the method: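 Concentration-response testing used 15 concentrations in triplicate on human KISS1R-expressing HEK293 cells. Calcium-dependent fluorescence (Ex/Em 480/540) was followed kinetically for 3 min after compound transfer.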

[4] = p53 small molecule agonists, cell-based qHTS assay with human liver microsomes (AID 1963577); further: potency means the concentration at half of the fitted maximal effect
Summary of the method: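 p53RE-bla reporter cells were pre-incubated 5 h at 37 C, then treated with compounds plus human liver microsomes (0.5 mg/mL final) and NADPH (0.5 mg/mL final) for 16 h at 37 C. Beta-lactamase activity was read by LiveBLAzer fluorescence after 2 h at room temperature.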

[5] = p53 small molecule agonists, cell-based qHTS assay with rat liver microsomes (AID 1963578)
Summary of the method: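 p53RE-bla cells were exposed to compounds together with rat liver microsomes (0.5 mg/mL final) and NADPH (0.5 mg/mL final) for 16 h at 37 C, then read by LiveBLAzer beta-lactamase fluorescence after 2 h at room temperature.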

[6] = p53 small molecule agonists, cell-based qHTS assay with human liver microsomes: qHTS cell viability counter screen (AID 1963579); further: nearly all actives have a fitted effect of over 45% in size; further: potency means the concentration at half of the fitted maximal effect
Summary of the method: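 p53RE-bla cells (4,000/well) were pre-incubated 5 h at 37 C, then given compounds in DMSO plus human liver microsomes (0.5 mg/mL final) and NADPH (0.5 mg/mL final) for 16 h at 37 C. Viability was read by CellTiter-Glo luminescence.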

[7] = p53 small molecule agonists, cell-based qHTS assay with rat liver microsomes: qHTS cell viability counter screen (AID 1963580); further: nearly all actives have a fitted effect of over 45% in size
Summary of the method: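 After the beta-lactamase ratio was read, CellTiter-Glo was added to the same wells and luminescence measured at 30 min; cells had been treated 16 h at 37 C with compounds, rat liver microsomes and NADPH (0.5 mg/mL final each).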

[8] = p53 small molecule agonists, cell-based qHTS assay: qHTS cell viability counter screen (AID 1963581); further: nearly all actives have a fitted effect of over 45% in size
Summary of the method: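 Luminescence from CellTiter-Glo, reflecting ATP content, serves as the cytotoxicity measure; it is taken after the 2 h reporter substrate step in HCT-116 p53RE-bla cells dosed for 16 h at 37 C.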

[9] = p53 small molecule agonists, cell-based qHTS assay (AID 1963582; active means well fitted activation curve with a large enough effect in the signal ratio in the repeat runs, not every such curve was filed as active; the % refers to the signal ratio)
Summary of the method: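 After plating, p53RE-bla cells sat 5 h in the incubator; compounds or DMSO vehicle were pinned in; a 16 h incubation at 37 C followed; FRET substrate was added and, 2 h later at RT, fluorescence was measured.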

[10] = target: 5-hydroxytryptamine receptor 2A (Homo sapiens) (UniProt P28223); test: 5-hydroxytryptamine receptor 2A (HTR2A) small molecule antagonists, cell-based qHTS assay (AID 1963586); further: nearly all actives have a fitted effect of over 45% in size; further: potency means the concentration at half of the fitted maximal effect
Chain of 5-hydroxytryptamine receptor 2A (Homo sapiens) (P28223 whole entry, looked up): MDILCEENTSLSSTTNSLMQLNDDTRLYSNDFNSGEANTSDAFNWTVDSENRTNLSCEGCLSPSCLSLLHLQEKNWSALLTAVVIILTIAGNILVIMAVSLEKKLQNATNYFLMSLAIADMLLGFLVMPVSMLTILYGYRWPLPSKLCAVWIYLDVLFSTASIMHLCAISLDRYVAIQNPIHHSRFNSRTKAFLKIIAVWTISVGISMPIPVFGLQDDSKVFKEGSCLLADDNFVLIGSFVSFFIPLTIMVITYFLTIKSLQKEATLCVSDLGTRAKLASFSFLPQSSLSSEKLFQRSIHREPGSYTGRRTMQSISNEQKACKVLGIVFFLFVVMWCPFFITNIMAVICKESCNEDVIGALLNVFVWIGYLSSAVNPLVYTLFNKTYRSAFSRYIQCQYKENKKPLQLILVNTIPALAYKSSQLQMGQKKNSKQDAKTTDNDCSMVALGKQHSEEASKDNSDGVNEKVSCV
Summary of the method: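 CHO cells stably expressing human HTR2A were plated for 18 h at 37 C, then loaded with calcium dye for 1 h. Compounds were preincubated 5 min at room temperature before DOI (4 nM solution) was added. Kinetic fluorescence was read for 3 min.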

[11] = target: 5-hydroxytryptamine receptor 2A (Homo sapiens) (UniProt P28223); test: 5-hydroxytryptamine receptor 2A (HTR2A) small molecule agonists, cell-based qHTS assay (AID 1963587); further: nearly all actives have a fitted effect of over 30% in size; further: potency means the concentration at half of the fitted maximal effect
Summary of the method: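 CHO cells stably expressing human HTR2A, plated 18 h, loaded with calcium dye 1 h at 37 C. Agonist mode: compounds added and intracellular calcium fluorescence recorded kinetically for 2 min at 1 sec intervals.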

[12] = target: Muscarinic acetylcholine receptor M1 (Homo sapiens) (UniProt P11229); test: Cholinergic receptor muscarinic 1 (CHRM1) small molecule antagonists, cell-based qHTS assay (AID 1963588); further: nearly all actives have a fitted effect of over 40% in size; further: potency means the concentration at half of the fitted maximal effect
Chain of Muscarinic acetylcholine receptor M1 (Homo sapiens) (P11229 whole entry, looked up): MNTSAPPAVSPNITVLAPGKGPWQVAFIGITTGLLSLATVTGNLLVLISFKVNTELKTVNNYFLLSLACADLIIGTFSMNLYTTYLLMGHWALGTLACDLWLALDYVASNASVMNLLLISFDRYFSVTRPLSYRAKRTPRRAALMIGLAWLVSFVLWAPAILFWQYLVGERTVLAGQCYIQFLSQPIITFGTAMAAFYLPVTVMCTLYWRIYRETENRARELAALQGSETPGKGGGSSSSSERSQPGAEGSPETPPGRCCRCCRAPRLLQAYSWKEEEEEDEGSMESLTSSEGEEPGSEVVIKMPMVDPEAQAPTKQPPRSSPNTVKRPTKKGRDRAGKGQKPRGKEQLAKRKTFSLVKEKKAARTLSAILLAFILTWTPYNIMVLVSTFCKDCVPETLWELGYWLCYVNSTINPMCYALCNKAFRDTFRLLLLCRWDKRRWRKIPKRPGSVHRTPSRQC
Summary of the method: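 Compounds were tested at 15 concentrations in three independent runs. Dye-loaded CHRM1-CHO cells were exposed 5 min at room temperature before stimulation by acetylcholine added at 50nM. Intracellular calcium was read kinetically on FDSS for 3 min.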

[13] = target: Muscarinic acetylcholine receptor M1 (Homo sapiens) (UniProt P11229); test: Cholinergic receptor muscarinic 1 (CHRM1) small molecule agonists, cell-based qHTS assay (AID 1963589); further: nearly all actives have a fitted effect of over 35% in size
Summary of the method: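 Fluorescent calcium dye reports M1 activation in stably transfected CHO cells. Compounds, 15 concentrations, added after 1 h dye loading at 37 C; kinetic reading at 1 sec intervals.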

[14] = cAMP Responsive Elements (CRE) small molecule agonists, cell-based qHTS assay (AID 1963590)
Summary of the method: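 Compound exposure lasted 3 h at 37 C/5% CO2 in CRE-bla HEK 293T cells grown in assay medium with 10% dialyzed FBS and 25 mM HEPES. Reporter signal came from LiveBLAzer B/G FRET substrate, 2 h, room temperature.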

[15] = cAMP Responsive Elements (CRE) small molecule antagonists, cell-based qHTS assay (AID 1963591; active means well fitted inhibition curve with a large enough effect in the signal ratio in the repeat runs, not every such curve was filed as active; the % refers to the signal ratio)
Summary of the method: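 Stimulation used NKH477 at a final 0.25 uM for 3 h in compound-treated CRE-bla HEK293T cells, seeded 18 h beforehand. Reporter activity was measured with LiveBLAzer B/G FRET substrate after 2 h at room temperature.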

[16] = target: Beta-2 adrenergic receptor (Homo sapiens) (UniProt P07550); test: Adrenergic beta2 receptor (ADRB2) small molecule antagonists, cell-based qHTS assay (AID 1963592); further: series mostly up to about 92 µM; nearly all actives have a fitted effect of over 50% in size
Chain of Beta-2 adrenergic receptor (Homo sapiens) (P07550 whole entry, looked up): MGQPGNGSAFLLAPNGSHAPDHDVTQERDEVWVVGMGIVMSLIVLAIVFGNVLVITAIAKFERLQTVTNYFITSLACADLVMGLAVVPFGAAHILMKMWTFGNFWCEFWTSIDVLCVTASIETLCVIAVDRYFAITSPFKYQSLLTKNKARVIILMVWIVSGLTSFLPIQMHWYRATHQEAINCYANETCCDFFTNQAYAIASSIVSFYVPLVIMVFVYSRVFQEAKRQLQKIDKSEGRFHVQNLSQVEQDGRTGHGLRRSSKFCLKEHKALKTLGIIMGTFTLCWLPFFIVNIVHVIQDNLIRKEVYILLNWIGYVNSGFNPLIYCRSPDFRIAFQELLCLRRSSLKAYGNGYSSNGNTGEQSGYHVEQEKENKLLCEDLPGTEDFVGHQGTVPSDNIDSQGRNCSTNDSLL
Summary of the method: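 Assay format: CHO-ADRB2 cells, 18-20hr seeding at 37C/5% CO2, then compound plus 1nM isoproterenol agonist mix for 0.5hr RT. Homogeneous time-resolved fluorescence cAMP detection after 1hr, expressed as 665/615 nm ratio.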

[17] = target: D(2) dopamine receptor (Homo sapiens) (UniProt P14416); test: Dopamine D2 receptor (DRD2) small molecule agonists, cell-based qHTS assay (AID 1963594); further: nearly all actives have a fitted effect of over 35% in size
Chain of D(2) dopamine receptor (Homo sapiens) (P14416 whole entry, looked up): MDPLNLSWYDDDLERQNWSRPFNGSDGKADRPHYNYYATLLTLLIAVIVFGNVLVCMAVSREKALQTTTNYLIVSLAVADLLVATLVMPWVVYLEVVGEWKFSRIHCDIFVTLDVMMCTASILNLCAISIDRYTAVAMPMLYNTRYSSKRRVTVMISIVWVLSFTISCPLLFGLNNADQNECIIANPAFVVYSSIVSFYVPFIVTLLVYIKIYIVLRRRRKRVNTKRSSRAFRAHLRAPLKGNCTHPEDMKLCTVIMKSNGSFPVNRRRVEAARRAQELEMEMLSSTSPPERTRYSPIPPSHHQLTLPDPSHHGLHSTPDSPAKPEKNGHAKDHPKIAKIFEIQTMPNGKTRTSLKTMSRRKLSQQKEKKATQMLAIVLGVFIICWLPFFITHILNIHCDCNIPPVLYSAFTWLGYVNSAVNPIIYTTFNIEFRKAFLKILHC
Summary of the method: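 HEK293 cells stably expressing human DRD2, pre-treated with PDE inhibitor Ro20-1724 (0.1 mM final) and compound 10 min at room temperature, then stimulated with NKH477 (200nM […]) for 30 min. cAMP read by HTRF (665/620 nm).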

[18] = target: D(2) dopamine receptor (Homo sapiens) (UniProt P14416); test: Dopamine D2 receptor (DRD2) small molecule antagonists, cell-based qHTS assay (AID 1963595; active means well fitted inhibition curve with a large enough effect in the signal ratio in the repeat runs, with a control signal flat; the % refers to the signal ratio)
Summary of the method: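 Cells were plated and grown for 24 h at 37 °C. Ro20-1724 (0.1 mM final) went in first, then compound for 10 min. NKH477 (200 nM) with quinpirole (12 nM) followed for 30 min at RT, then HTRF detection reagents for 1 h.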

[19] = target: Beta-2 adrenergic receptor (Homo sapiens) (UniProt P07550); test: Adrenergic beta2 receptor (ADRB2) small molecule agonists, cell-based qHTS assay (AID 1963593);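 further: CHO cells stably overexpressing human ADRB2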
Summary of the method: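 CHO cells stably over-expressing ADRB2 were plated overnight at 37C, then dosed with compounds plus a stimulation mix containing 100uM IBMX and 25uM Ro-20-1724 for 0.5hr at room temperature. cAMP was measured by HTRF competition, 1hr.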

[20] = G protein-coupled receptor (GPCR) small molecule agonists, calcium flux assay: HEK293 wild type cell line counter screen (AID 1920065)
Summary of the method: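 Fluorescence intensity signals activation. After overnight (18 h) culture and a 1 h calcium dye load at 37 C, compounds are added by pin tool and the plate read at 480/540 nm for 3 min in 1 s steps.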

Row | SMILES | Potency [1] | Potency [2] | Potency [3] | Potency [4] | Potency [5] | Potency [6] | Potency [7] | Potency [8] | Potency [9] | Potency [10] | Potency [11] | Potency [12] | Potency [13] | Potency [14] | Potency [15] | Potency [16] | Potency [17] | Potency [18] | Potency [19] | Potency [20]
1 | CCOc1cc(C=O)ccc1O | inactive | inactive | inactive | inactive | inactive | inactive | inactive | inactive | inactive | inactive | inactive | inactive | inactive | inactive | inactive | inactive | inactive | inactive |  | 
2 | c1ccc2sc(SNC3CCCCC3)nc2c1 | inactive | inactive | inactive |  |  | inactive | inactive | inactive |  | inactive | inactive | inactive | inactive | inactive | inactive | inactive | inactive | inactive | inactive | 
3 | NCCc1ccc(O)cc1 | inactive | inactive |  | inactive | inactive | inactive | inactive | inactive | inactive | 4.17 µM (active) and inactive | 5.45 µM (active) and 8.49 µM (active) | inactive | inactive | inactive |  | inactive | inactive | inactive | inactive | inactive
4 | Cc1cccc(N)c1C | inactive | inactive | inactive | inactive | inactive | inactive | inactive | inactive | inactive | inactive | inactive | inactive | inactive | inactive | inactive | inactive | inactive | inactive | inactive | 
5 | CC(C)N(C(=O)CCl)c1ccccc1 |  | inactive | inactive |  |  | inactive | inactive | inactive |  | inactive | inactive | inactive | inactive |  |  | inactive | inactive | inactive | inactive | inactive
6 | CCCCCCCCCCCCn1cc[n+](C)c1 |  |  | inactive |  |  |  |  |  |  | inactive and 33.7 µM (active) |  |  | inactive | inactive | inactive | inactive | inactive | inactive | inactive | inactive
7 | O=P(O)(O)CCCl |  | inactive | inactive |  |  | inactive | inactive |  | inactive | inactive | inactive | inactive | inactive | inactive |  | inactive | inactive | inactive | inactive | inactive
8 | Oc1cccc2cccnc12 |  | inactive | inactive |  |  | inactive and 971 nM (active) and 913 nM (active) |  | inactive |  |  |  |  |  | inactive | inactive | inactive | inactive | inactive | inactive | inactive
9 | COP(=S)(OC)SCn1nnc2ccccc2c1=O |  | inactive | inactive | 12.6 µM (active) |  | inactive | inactive | inactive |  | inactive | inactive | inactive | inactive | inactive | inactive | inactive | inactive | inactive |  | inactive
10 | C=C(C)[C@H]1Cc2c(ccc3c2O[C@@H]2COc4cc(OC)c(OC)cc4[C@@H]2C3=O)O1 |  | inactive | inactive |  |  | inactive | inactive |  |  |  |  |  |  |  | inactive | inactive | inactive | inactive | inactive | inactive
11 | CC(C)NC(C)C |  | inactive | inactive | inactive |  |  |  | inactive | inactive | inactive | inactive |  | inactive | inactive | inactive | inactive | inactive |  | inactive | inactive
12 | Cc1cc(-c2cc(C)c(N)c(C)c2)cc(C)c1N |  | inactive | inactive | inactive | inactive | inactive | inactive | inactive | inactive |  |  | 2.11 µM (active) and inactive | inactive | inactive | inactive |  | inactive | inactive |  | inactive
13 | C=CC1(C)OC(=O)N(c2cc(Cl)cc(Cl)c2)C1=O (stereo not given) |  | inactive | inactive | inactive | inactive | inactive | inactive | inactive | inactive | inactive | inactive |  | inactive | inactive | inactive | inactive |  | inactive | inactive | inactive
14 | Clc1ccccc1-c1nnc(-c2ccccc2Cl)nn1 |  | inactive | inactive |  |  | inactive | inactive | inactive |  | inactive | inactive | inactive | inactive | inactive | inactive | inactive | inactive | inactive | inactive | inactive
15 | COP(=O)(CCC(=O)NCO)OC |  | inactive | inactive | inactive | inactive | inactive | inactive | inactive | inactive | inactive | inactive | inactive | inactive | inactive | inactive | inactive | inactive | inactive |  | inactive
16 | COc1cc2c(cc1OC)[C@@]13CCN4CC5=CCO[C@H]6CC(=O)N2[C@H]1[C@H]6[C@H]5C[C@H]43 |  | inactive | inactive | inactive | inactive | inactive | inactive | inactive | inactive | inactive | inactive | inactive | inactive | inactive | inactive | inactive | inactive | inactive |  | inactive
17 | Sc1ccccc1 |  | inactive | inactive |  |  |  | inactive | inactive |  | inactive | inactive | inactive | inactive | inactive | inactive | inactive | inactive | inactive | inactive | inactive
